# Assay results: PubChem BioAssay AID652257 (The Scripps Research Institute Molecular Screening Center, 2013)
# Where “and” joins values, the source holds several entries; their conditions need not be identical. Equal entries are not always repeated. In all, about 370,000 compounds went through this assay and about 4,800 (1.3%) were called active.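 The calls were made as follows: active = inhibition above about 21% made by adding two undisclosed values (limit read from the data); inactive = the rest.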 Many of the other results were omitted from the sample, so actives are more common in it than they were. Some compounds were tested as several samples or in several runs, with calls that do not always agree.
# Molecular target: Protein arginine N-methyltransferase 1 (Homo sapiens) (UniProt Q99873)
# Test: human PRMT1 activity-probe blockers – biochemical, fluorescence polarization, primary screen (AID 652257)
# Settings: recombinant PRMT1, activity-based probe fluorescence polarization; at 2.79 µM; stronger effect = higher value
# Sequence of Protein arginine N-methyltransferase 1 (Homo sapiens) (Q99873 whole entry, looked up): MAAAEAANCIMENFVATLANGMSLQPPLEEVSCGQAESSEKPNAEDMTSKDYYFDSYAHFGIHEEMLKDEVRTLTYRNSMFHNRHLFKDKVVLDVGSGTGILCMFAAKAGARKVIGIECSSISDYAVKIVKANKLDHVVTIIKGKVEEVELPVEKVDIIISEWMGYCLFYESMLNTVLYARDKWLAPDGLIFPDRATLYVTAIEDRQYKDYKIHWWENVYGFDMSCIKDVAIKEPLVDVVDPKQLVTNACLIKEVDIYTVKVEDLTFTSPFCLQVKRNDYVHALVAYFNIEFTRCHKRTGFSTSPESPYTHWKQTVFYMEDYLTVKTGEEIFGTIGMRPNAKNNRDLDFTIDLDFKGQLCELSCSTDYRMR
row,Compound,inhibition
1,Cc1ccc2c(cnn2C(=O)CCC(=O)NC2CCCC2)c1,3.39% (inactive)
2,COc1ccc(Cl)cc1C=CC=Nc1ccc(S(N)(=O)=O)cc1,-7.11% (inactive)
3,Cc1ccc(-n2c(SCC(=O)Nc3ccc(S(=O)(=O)Nc4nccs4)cc3)nnc2-c2ccncc2)cc1,-1.23% (inactive)
4,O=C(Cc1ccccc1)NCC1OCCc2ccccc21 (centres undefined),0% (inactive)
5,Cc1ccccc1-c1ccc2c(c1)O[C@@H](CN(C)Cc1ccc(C(=O)O)cc1)[C@@H](C)CN([C@H](C)CO)S2(=O)=O,-1.8% (inactive)
6,COc1ccc(CN(CCN2CCOCC2)C(=O)c2ccc(C)cc2)cc1OC,2.63% (inactive)
7,CCN(CC)S(=O)(=O)c1cccc(NC(=O)c2ccc(S(=O)(=O)N3CCCC3)cc2)c1,2.8% (inactive)
8,CC1CCN(C(=S)c2ccc(-c3ccc(Cl)cc3Cl)o2)CC1,31.8% (active)
9,C=CCN1C(=O)[C@H](CC(=O)N2CCN(C(=O)OCC)CC2)[C@@]2(C(=O)OCC)CCCC=C12,0.65% (inactive)
10,O=C(Oc1ccc(Br)cc1C(=S)N1CCOCC1)c1cccc([N+](=O)[O-])c1,5.11% (inactive)
11,C=CCn1c(=S)[nH]c2scc(-c3ccco3)c2c1=O,38.1% (active)
12,CCCCN1CCN(C(=O)c2ccc3c(c2)NC(=O)C(C)(C)O3)CC1,-4.36% (inactive)
13,CCN(C(=O)Nc1cccc2ccccc12)c1ccccc1,9.59% (inactive)
14,COc1ccc(NC(=O)c2ccc(C#CC(C)(C)O)cc2)cc1,25.5% (active)
15,Cc1ccc(C(=O)C2CCN(CC(=O)NCCC(C)C)CC2)cc1,4.05% (inactive)
16,CCCn1c(C)cc(-c2csc(NC(=O)CCc3nc4ccccc4c(=O)[nH]3)n2)c1C,9.77% (inactive)
17,Oc1ccc(N2CCN(C(=S)NCc3ccccc3)CC2)cc1,23.4% (active)
18,Clc1ccc(-n2c(SC/C=C/c3ccccc3)nnc2-c2ccco2)cc1,2.59% (inactive)
19,O=C(CC1N=C2c3ccccc3N=C(SCc3ccccc3Cl)N2C1=O)NCc1ccco1 (centres undefined),26.2% (active)
20,CCCCCCN1CCS(=O)(=O)N(Cc2ccc(C(F)(F)F)cc2)C(C(=O)OC)C1 (centres undefined),0.07% (inactive)
21,Cc1ccc(OCc2nnc(SC/C=C/c3ccccc3)n2Cc2ccco2)cc1,-0.38% (inactive)
22,CCC(=O)Nc1ccc2c(c1)C(=O)N(C)[C@@H]1CC[C@@H](CC(=O)NCCc3ccccc3)O[C@H]1CO2,1.16% (inactive)
23,COc1ccccc1NC(=O)/C=C/C(N)=O,62.4% (active)

row,Compound,inhibition
1,COc1ccc(N=C2C=CC(=O)O2)cc1,48.5% (active)
2,CCc1nc2c(OCC(N)=O)cccn2c1N(C)C(=O)c1ccc(OC)cc1,-1.98% (inactive)
3,O=C(Nc1cccc(S(=O)(=O)N2CCOCC2)c1)C12CC3CC(CC(C3)C1)C2,2.62% (inactive)
4,COCC1CCN(C(=O)c2ccc3oc(Cc4ccccc4)nc3c2)C1 (centres undefined),-0.25% (inactive)
5,COc1ccc(Cn2ccc3ccc(-c4ccc5ccn(Cc6ccccc6C)c5c4)cc32)cc1,5.02% (inactive)
6,O=C(CSc1cccc[n+]1[O-])c1ccc(-c2ccccc2)cc1,39.5% (active)
7,CC[C@]1(O)C[C@@H]2CN(CCc3c([nH]c4ccccc34)[C@@](C(=O)OC)(c3cc4c(cc3OC)N(C)[C@H]3[C@@](O)(C(=O)OC)[C@H](OC(C)=O)[C@]5(CC)C=CCN6CC[C@]43[C@@H]65)C2)C1,4.62% (inactive)
8,CC(C)C(C#CC1CC1)N(Cc1ccc2c(c1)OCO2)C(N)=NC(=O)/C=C/c1cccc(C(F)(F)F)c1 (centres undefined),1.58% (inactive)
9,Clc1ccc(C2=CSC3=Nc4cccc5cccc(c45)N23)cc1,22.6% (active)
10,CCN(C(=O)CSc1nnc(-c2ccc(OC(F)F)cc2)n1N)C1CCS(=O)(=O)C1 (centres undefined),-3.24% (inactive)
11,Cc1c(NC(=O)CCCOc2ccccc2)cccc1[N+](=O)[O-],2.67% (inactive)
12,CN1CC(=O)N=C1N,-1.28% (inactive) and 0.16% (inactive)
13,O=C(O)C1CCN(C(=O)c2cc(F)cc3c2OCOC3)CC1,-0.21% (inactive)
14,Cc1cc(NC(=O)CCN2CCN(Cc3ccccc3)CC2)ccc1Br,0.6% (inactive)
15,CCNC(=O)CC1C(=O)N(c2ccc(F)cc2)C(=O)N1CCc1sccc1C (centres undefined),-2.07% (inactive)
16,C/C(=N/Nc1nc(-c2ccccc2)c(CC(=O)O)s1)c1ccccc1,23.7% (active)
17,Cc1ccc(OCC(=O)c2cc(C)n(Cc3ccco3)c2C)c([N+](=O)[O-])n1,1.18% (inactive)
18,COc1ccccc1CNC(=O)C1CCN(S(=O)(=O)c2ccc3c(c2)CC(C)N3C(=O)C2CC2)CC1 (centres undefined),0.46% (inactive)
19,C[C@@H](NC(=O)c1ccccc1OCC(=O)Nc1ccc(I)cc1)C(=O)N(C)Cc1ccccc1,-0.05% (inactive)
20,COc1ccc(C)cc1NC(=S)N1CCOCC1,-1.44% (inactive)
21,CO/N=C(\C(=O)N[C@@H]1C(=O)N2C(C(=O)O)=C(COC(C)=O)CS[C@H]12)c1csc(N)n1 (stereo in doubt),16% (inactive) and 23.3% (active) and 25.5% (active)
22,COc1cccc(/C=C/C(=O)OCC(=O)N2CCCc3ccccc32)c1,-0.48% (inactive)
23,O=S1(=O)c2ccc(Br)cc2OC[C@@H](Cc2ccccc2)N1Cc1cn(Cc2ccco2)nn1,-6.43% (inactive)

row,Compound,inhibition
1,CCOC(=O)C1=C(CSc2nnnn2C)N(C)C(=O)NC1c1ccccc1 (centres undefined),-1.87% (inactive)
2,CN=C1SC(C(=O)O)CC(=O)N1C (centres undefined),0.87% (inactive)
3,COc1cccc(N2C(=O)CC(N3CCc4ccccc4C3)C2=O)c1 (centres undefined),4.88% (inactive)
4,COc1ccc(C)cc1NC(=O)CSc1nc(SC)ns1,16% (inactive)
5,CCN1CCN(C(=O)N[C@@H](C(=O)N[C@@H]2C(=O)N3C(C(=O)O)=C(CSc4nnnn4C)CS[C@H]23)c2ccc(O)cc2)C(=O)C1=O,28.5% (active)
6,CC(C)CCC(=O)Nc1cc(S(=O)(=O)N2CCOCC2)ccc1N1CCCC1,-0.42% (inactive)
7,Cc1cccc(NC(=O)CSC(N)=O)c1C,35.8% (active)
8,CC(C)(C)c1cc(CN2CCN(CCC#N)CC2)cc(C(C)(C)C)c1O,9% (inactive)
9,CC(C)CSc1nnc(-c2cccnc2)n1Cc1ccccc1,1.95% (inactive)
10,Cc1ccccc1CN1CCCCC(NC(=O)Nc2ccccc2F)C1=O (centres undefined),-0.07% (inactive)
11,O=C(NCCOc1cccnc1)c1ccc(OC2CCN(Cc3ccccn3)CC2)cc1,3.52% (inactive)
12,COc1ccc(C(=O)NN2C(=O)C3C(c4ccccc4)C=CC(c4ccccc4)C3C2=O)cc1 (centres undefined),-3.24% (inactive)
13,COC(=O)C[C@H]1CC[C@H]2[C@H](COc3ccc(NC(=O)C4CC4)cc3C(=O)N2C)O1,1.52% (inactive)
14,COC(=O)c1ccc(CNC(=O)Cn2cc(C)c(=O)[nH]c2=O)cc1,3.88% (inactive)
15,N#CC1(Nc2ccc3c4c(cccc24)CC3)CCCCC1,50.2% (active)
16,Cc1ccc(Cc2c(-c3ccc(C)cc3)nc3c4ccccc4ccn23)cc1,-3.94% (inactive)
17,COc1ccc(-n2c(SCC(=O)Nc3ccccc3-c3ccccc3)nnc2-c2cccnc2)cc1,-3.53% (inactive)
18,CCOC(=O)C1(Cc2ccccc2)CCN(Cc2cn(C(C)=O)c3ccccc23)CC1,2.34% (inactive)
19,CC(C)=C1C2CCC1C1C(=O)N(NC(=O)c3ccco3)C(=O)C21 (centres undefined),-2.54% (inactive)
20,CCn1c(C(O)c2cc(OC)ccc2OC)nc2ccccc21 (centres undefined),-3.51% (inactive)
21,Cc1cc(NC(=O)C(C)SCC(=O)Nc2ccccc2N2CCCCC2)no1 (centres undefined),-2.38% (inactive)
22,O=C(CCSc1ccccc1)NCCSc1ccccn1,-0.03% (inactive)
23,CCCN(CCC)S(=O)(=O)c1cc2c(cc1Br)CCN2C(=O)CC,-3.61% (inactive)

row,Compound,inhibition
1,Cc1ccc(NC(=O)CSc2nn3c(=O)c(C)nnc3s2)cc1Cl,1.57% (inactive)
2,Brc1ccc(/C=N/N2CCN(C3c4ccccc4-c4ccccc43)CC2)s1,-0.5% (inactive)
3,CCOC(=O)[C@]12CCCC=C1N(Cc1ccc(OC)cc1)C(=O)[C@@H]2CC(=O)N1CCOCC1,-1.02% (inactive)
4,C=CCN1[C@H](CC(C)C)COc2cccc(N3CCCC3)c2S1(=O)=O,11.6% (inactive)
5,CC(=O)OCCN1CCCC12CCC(c1ccccc1)CC2 (centres undefined),2.94% (inactive)
6,Cc1cc(=O)[nH]c(SCC(=O)Nc2ccc(F)cc2F)n1,-0.33% (inactive)
7,O=c1ccc2c(-c3ccccc3S(=O)(=O)O)c3ccc(O)c(O)c3oc-2c1O,66.9% (active)
8,CCC(=O)N1c2ccc(S(=O)(=O)NCc3ccco3)cc2CC1C (centres undefined),4.05% (inactive)
9,CCCCC(=O)N[C@@H]1CC[C@@]23CCCN2C(=O)CCC[C@H]3[C@H]1C,-1.5% (inactive)
10,CCN(CC)C(=O)CC[C@H]1CC[C@]2(CCCN(Cc3ccc(Cl)cc3)C2)O1,-4.34% (inactive)
11,O=C(Nc1cc(C(F)(F)F)ccc1Cl)c1cc2nc3c(c(C(F)(F)F)n2n1)CCCC3,-0.92% (inactive)
12,CCOC(=O)Cc1csc(NC(=O)CSc2nc(C)cc(=O)[nH]2)n1,63.7% (active)
13,Cc1cccc(C(=O)Nc2c(-c3ccc(F)cc3)nc3ncccn23)c1,1.66% (inactive)
14,COc1ccc(N=Nc2c(-c3ccc(OC)cc3)[nH]oc2=O)cc1,-0.55% (inactive)
15,Cc1ccc(Cn2cc(COC(=O)N(C)Cc3ccccc3)nn2)cc1,0.99% (inactive)
16,N#Cc1ccc(OC[C@@H](O)CN2CCC(C(O)(c3ccccc3)c3ccccc3)CC2)c(F)c1,-0.03% (inactive)
17,O=C(NCCC1=CCCCC1)C1CCN(S(=O)(=O)c2ccc(Cl)s2)CC1,2.95% (inactive)
18,OCCn1c(-c2ccccc2)csc1=Nc1ccccc1,63.9% (active)
19,CC(=O)N1CCc2cc(Br)cc(S(=O)(=O)CCC(=O)Nc3c(C)n(C)n(-c4ccccc4)c3=O)c21,4.6% (inactive)
20,Cc1cc(Cl)ccc1C(=O)C1CCCN(C(=O)c2nonc2C)C1 (centres undefined),-0.28% (inactive)
